Compound activity from PubChem BioAssay.
Only some compounds are listed: those with a hit (about 4.3% of all), similar ones and a draw of the others.
SMARCA2 activ – SMARCA2 (BRM) function activators, primary screen, cell-based, luminescence, high throughput. MG213 cells, MMTV-luciferase reporter, dexamethasone, overnight. activation, % at 9.1 µM. 1% of 370,000 active; in the data active means activation above about 7.8%;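 further: 0% = vehicle wells and 100% = reference activator wells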
FGF22 binding – binders of human FGF22 protein, primary screen, FGF22 synaptogenesis inhibitor project, biophysical, thermal shift, single point. recombinant FGF22 thermal shift, SYPRO orange fluorescence; percent of sucrose octasulfate shift, DMSO zero. AID 651658, 2012. Fibroblast growth factor 22 (Homo sapiens), Q9HCT0. 1.5% of 340,000 active. activity (Tm shift, normalised), % at 9.99 µM;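 active means mean Tm shift, scaled 0 neutral to 100 positive control, at about 1.3% or above, every replicate too, limit read from the data; inconclusive means no clear call, values can overlap the other calls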
Target sequence (Q9HCT0 whole entry, looked up): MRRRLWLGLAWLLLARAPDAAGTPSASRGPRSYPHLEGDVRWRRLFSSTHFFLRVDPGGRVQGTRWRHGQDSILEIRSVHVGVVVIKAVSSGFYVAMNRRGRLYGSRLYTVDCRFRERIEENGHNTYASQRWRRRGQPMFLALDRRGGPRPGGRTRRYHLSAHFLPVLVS
MITF TRPM1 HTS – activators of MITF-driven TRPM1 promoter reporter, primary screen, cell-based, SK-MEL-5, luciferase, single point; SK-MEL-5 TRPM1-promoter luciferase, 24 h; % of positive control, neutral wells = 0; activation, % at 12.5 µM; 0.75% of 300,000 active; AID 588334, 2011;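 active means mean activation of at least 80% with every replicate also reaching 80%; inconclusive means mean reaches 80% but some replicate falls short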;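 further: 0% = neutral control wells and 100% = parthenolide positive control wells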
MLL AF4-AF9 inh – inhibitors of AF4 peptide binding to AF9, primary screen, biochemical, AlphaScreen, biotin-AF4 peptide, FLAG-AF9, single point. Protein AF-9 (Homo sapiens), P42568. inhibition, % at 10 µM. 0.47% of 350,000 active. AID 651704, 2012;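 active means every replicate reaching a set inhibition limit, whatever the replicate mean, cut at about 25% in these data; inconclusive means mean inhibition reaches that limit but some replicates miss it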;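 further: 0% = plate neutral control median and 100% = total signal loss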
Target sequence (P42568 whole entry, looked up): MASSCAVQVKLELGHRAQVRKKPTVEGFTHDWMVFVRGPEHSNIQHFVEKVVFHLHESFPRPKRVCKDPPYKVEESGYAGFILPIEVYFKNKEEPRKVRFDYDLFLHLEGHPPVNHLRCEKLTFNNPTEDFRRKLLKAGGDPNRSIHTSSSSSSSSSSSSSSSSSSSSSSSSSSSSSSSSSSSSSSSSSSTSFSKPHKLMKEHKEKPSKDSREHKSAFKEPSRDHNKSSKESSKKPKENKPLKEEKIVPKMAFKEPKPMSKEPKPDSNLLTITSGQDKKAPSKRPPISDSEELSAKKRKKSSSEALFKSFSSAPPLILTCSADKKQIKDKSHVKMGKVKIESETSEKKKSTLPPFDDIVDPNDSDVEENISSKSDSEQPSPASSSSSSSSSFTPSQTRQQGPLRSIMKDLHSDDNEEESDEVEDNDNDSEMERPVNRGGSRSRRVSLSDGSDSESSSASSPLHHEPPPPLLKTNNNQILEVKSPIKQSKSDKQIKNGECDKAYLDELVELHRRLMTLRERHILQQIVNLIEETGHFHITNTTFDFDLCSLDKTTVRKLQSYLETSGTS
esBAF inh – Bmi1 luciferase reporter increase in mESCs, primary screen, esBAF inhibitor project, mouse ES cells, Bmi1 luciferase knock-in, single point; 24 h; 100% = twice the neutral-well signal; reporter increase, % at 12.5 µM; 2% of 350,000 active; AID 602393, 2012; in the data active means activation above about 40%; inconclusive means no clear call, values can overlap the other calls;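 further: 0% = median of the plate's neutral control wells and 100% = double that signal; a rise in the Bmi1 reporter signal indicates esBAF inhibition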
Wnt act – Wnt/beta-catenin pathway activators, primary screen, cell-based, plate reader, single point. Wnt/beta-catenin reporter cell assay, activator. AID 743398, 2014. 1.2% of 300,000 active. activation, % at 9.35 µM; in the data active means activation above about 30%, passing the limit was not always enough; inconclusive means no clear call, values can overlap the other calls;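 further: 0% = neutral control wells and 100% = positive control wells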
* marks the source's active call; other numbers are inactive results; ? = inconclusive; / = no result given.

SMILES | SMARCA2 activ | FGF22 binding | MITF TRPM1 HTS | MLL AF4-AF9 inh | esBAF inh | Wnt act
c1ccc(NC2=Nc3ccccc3CC2)cc1 | 1.1 | / | ? | / | 46.4* | /
COc1ccc2nc(NC(=O)c3cccs3)sc2c1 | 0.1 | -0.1 | / | 3.6 | ? | 47.9*
C=CCN1CCc2cc(O)c(O)cc2C(c2ccccc2)C1 (stereo unspecified) | -1.0 | -0.6 | -3.9 | 4.8 | -2.1 | -0.7
C[C@H]1CN([C@@H](C)CO)S(=O)(=O)c2ccc(-c3ccncc3)cc2O[C@@H]1CN(C)C(=O)Nc1ccc(C(F)(F)F)cc1 | / | -0.1 | / | -0.1 | 3.3 | /
C[C@H]1CN([C@@H](C)CO)C(=O)c2c(c3ccccc3n2C)-c2ccccc2CO[C@H]1CN(C)C(=O)NC1CCCCC1 | / | -0.2 | / | -4.4 | 8.6 | /
S=c1nc(-c2ccccc2)oc2c1CCCC2 | -2.5 | / | 55.7 | / | / | 73.9*
Cc1cc(C(=O)O)ccc1N/C=C1\CCCC(C)C1=O (stereo unspecified) | 3.8 | / | -4.8 | / | 63.5* | 13.0
CCc1sc(N2C(=O)C3C4CCC(C4=C(C)C)C3C2=O)nc1-c1ccccc1 (stereo unspecified) | -0.6 | / | -3.8 | / | 54.3* | /
c1coc(CNc2c3c(nc4ncnn24)CCCC3)c1 | -1.9 | / | -5.6 | / | / | 2.9
COc1cc(N2C(=O)c3ccccc3C2=O)c(Cl)cc1C(=O)OCC(=O)N(C)C | -3.4 | 43.1* | -12.0 | 0.9 | / | -0.8
COc1ccc(CN(C(=O)c2snc(C(N)=O)c2N)C(C(=O)NC2CCCC2)c2ccc(OC)cc2)cc1 (stereo unspecified) | -0.3 | -0.4 | -1.3 | 1.7 | 4.8 | -1.9
CCOC(=O)c1nnc(-c2ccccc2)nc1N1CC(C)OC(C)C1 (stereo unspecified) | 0.3 | -0.4 | 7.8 | -0.9 | -0.8 | 2.4
C[C@H](CO)N1C[C@H](C)[C@@H](CN(C)C(=O)c2ccncc2)OCCCC[C@H](C)Oc2ccc(NC(=O)c3ccncc3)cc2C1=O | / | -0.2 | / | -4.3 | -0.4 | /
COc1ccc(C(=O)Nc2cc(C)on2)c(OC)c1 | 2.2 | 0.1 | 114.7* | 2.1 | 13.6 | 12.6
CS(=O)(=O)Nc1ccc2c(c1)[C@@H]1C[C@H](CC(=O)NC3CCCC3)O[C@H](CO)[C@@H]1O2 | / | 0.2 | / | -1.7 | -4.7 | /
CN(C)c1ccc2c(c1)[C@H]1C[C@H](CC(=O)NCc3ccc(Cl)cc3)O[C@@H](CO)[C@H]1O2 | / | -0.1 | / | 5.1 | -2.8 | /
Cc1ccc(NC(=O)CN2C(=O)S/C(=C\c3ccc(-c4cccc(C(=O)O)c4C)o3)C2=O)cc1C | -1.5 | 44.4* | 14.1 | 1.2 | / | 4.3
O=C(N[C@@H]1CC[C@@H](CC(=O)N2CCCCC2)O[C@H]1CO)c1ccc2c(c1)OCO2 | / | 0.2 | / | -0.6 | -0.5 | /
CCCC1(C)Nc2ccccc2-c2nc3ccccc3n21 (stereo unspecified) | 3.7 | / | 77.2 | / | 66.8* | /
NC(=S)N/N=C/C=C/c1ccccc1 | 1.7 | 0.1 | 10.1 | 5.9 | / | 0.8
O=C(CCC1CCCN(C(=O)c2ccncc2)C1)NCc1ccc(F)c(F)c1 (stereo unspecified) | 0.7 | 0.2 | 0.7 | 0.5 | / | -1.4
COc1cccc(NC(=O)N[C@H]2C=C[C@H](CC(=O)Nc3ccc(-c4ccccc4)cc3)O[C@H]2CO)c1 | / | 0.0 | / | 0.5 | 6.1 | /
Cc1cccc(C(=O)Nc2nc3ncccn3c2-c2ccc(C(F)(F)F)cc2)c1 | -1.8 | / | / | / | / | /
COc1cccc(C(=O)Nc2ccc(NC(=O)Cc3ccccc3)cc2)c1 | 1.2 | -0.2 | / | 0.2 | -4.5 | -1.0
Cc1ccc(S(=O)(=O)N2CCCCC2)cc1NC(=O)COc1ccccc1F | 1.4 | 43.2* | 6.8 | -0.5 | 5.8 | -1.5
SMILES | SMARCA2 activ | FGF22 binding | MITF TRPM1 HTS | MLL AF4-AF9 inh | esBAF inh | Wnt act
C[C@@H]1CN([C@@H](C)CO)C(=O)c2cc(NS(=O)(=O)c3ccc(Cl)cc3)ccc2O[C@@H](C)CCCCO[C@@H]1CN(C)CC1CCCCC1 | / | -0.3 | / | / | 4.3 | /
CN1CCN(c2ccc(CNC(=O)C3Cc4c(-c5cccc(F)c5)ccnc4O3)cc2)CC1 (stereo unspecified) | -3.0 | 0.1 | / | -5.2 | -0.7 | -0.8
N=C1N(c2ccccc2)C(=S)C(=Nc2ccccc2)N1c1ccccc1 | 2.4 | 0.0 | -46.4 | 3.5 | / | -3.2
NS(=O)(=O)c1ccc(NC(=S)NCc2ccc(Cl)cc2)cc1 | -1.6 | / | 4.4 | / | / | /
O=C(c1ccccn1)c1ccc2ccccc2n1 | -2.0 | 0.2 | / | / | / | 43.5*
Cc1ccccc1/C=C/c1nc2ccccc2c(=O)[nH]1 | 5.3 | -0.4 | 39.8 | -0.7 | 20.5 | 38.9*
COc1cc(Cl)ccc1OCc1cc(C(=O)NCc2cc(C(C)C)no2)no1 | 6.9 | 0.0 | 60.2 | -1.6 | 79.1* | 51.3*
COc1ccc2nc(NC(=O)c3ccccc3O)sc2c1 | 2.9 | 0.2 | 88.0* | -1.3 | 7.8 | 37.8*
O=C(c1ccco1)N1N=C(c2ccc(Br)cc2)CC1(O)C(F)(F)F (stereo unspecified) | -1.0 | 0.2 | 5.4 | -2.0 | / | -0.7
COC(=O)Cc1ccc(NC(=O)c2cccs2)cc1 | 2.6 | / | 67.5 | / | 48.8* | 17.7
CCN(CC)CCCNC(=O)c1cc(-c2ccccc2)c(N2CCCCC2)s1 | -2.8 | 0.0 | -1.7 | 29.2* | -30.9 | 1.8
S=C(NCc1ccccc1)Nc1ccc(Oc2ccccc2)cc1 | 0.4 | 0.4 | / | -1.7 | -2.4 | -0.6
Nc1[nH]c2cc(Cl)ccc2c1C(=O)NCCc1ccc(Cl)cc1 | -0.5 | / | / | / | / | /
C/C(N)=C(/C#N)C(=O)CSc1nnc(C)n1-c1ccccc1 | -3.6 | 43.3* | -9.6 | -0.1 | / | -1.8
CN(C(=O)c1cc2c(s1)-c1ccccc1S(=O)(=O)C2)c1ccccc1 | 3.0 | 0.1 | 8.3 | 7.8 | 109.9* | 7.5
COc1ccccc1NC(=O)CN1C(=O)COc2ccc(S(=O)(=O)N3CCCCCC3)cc21 | -1.1 | 0.0 | 14.3 | 2.9 | 4.2 | 0.7
C[C@@H]1CN([C@H](C)CO)C(=O)c2cc(NS(=O)(=O)c3cn(C)cn3)ccc2O[C@@H]1CN(C)Cc1ccccc1 | / | -0.2 | / | -1.2 | -2.9 | /
O=C(Cn1cc([N+](=O)[O-])cn1)Nc1ccccn1 | 0.3 | / | 3.0 | / | -3.0 | 0.3
O=C(Nc1ccccc1)c1cc(C2CCCN(C(=O)CCc3ccccc3)C2)on1 (stereo unspecified) | 3.6 | 0.0 | / | -1.8 | 64.3* | 17.0
CC12CCC(CC1O)C2C(=O)O (stereo unspecified) | -0.2 | 43.5* | / | -3.2 | / | -0.9
Nc1c(C(=O)c2ccccc2)oc2ccc(Br)cc12 | 2.7 | / | 61.6 | / | 72.3* | 10.5
